# Laboratory results taken from PubChem BioAssay AID1494156 (National Center for Advancing Translational Sciences (NCATS), 2020).
# Results filed as inconclusive are left out. Values without a mark were called inactive. The source made the active and inactive calls. Calls come from the whole dose curve.
# Test: VSV-G qHTS counterscreen for inhibitors of MERS-S pseudo-typed particle cell entry
# Conditions: VSV-G pseudotyped particle cell entry, luciferase counterscreen; series mostly up to 57.1 µM
Structure (SMILES),Potency,"activity, negative = inhibition"
CC(C)C(=O)Oc1ccc(CO)cc1[C@H](CCN(C(C)C)C(C)C)c1ccccc1,21.5 µM (active),–
CC(=O)Oc1ccccc1C(=O)Nc1ncc([N+](=O)[O-])s1,10.8 µM (active),–
CC[C@H](C)C(=O)O[C@H]1C[C@@H](C)C=C2C=C[C@H](C)[C@H](CC[C@@H]3C[C@@H](O)CC(=O)O3)[C@H]21,inactive,–
COc1cc2nccc(Oc3ccc(NC(=O)NC4CC4)c(Cl)c3)c2cc1C(N)=O,17.1 µM (active),–
CCN(CC)Cc1cc(Nc2ccnc3cc(Cl)ccc23)ccc1O,24.1 µM (active),–
CN(C/C=C/c1ccccc1)Cc1cccc2ccccc12,inactive,–
Cc1nnc(C(=O)NC(C)(C)c2nc(C(=O)NCc3ccc(F)cc3)c(O)c(=O)n2C)o1,0.0038 µM (active),–
Cc1ccc(NC(=O)c2ccc(CN3CCN(C)CC3)cc2)cc1Nc1nccc(-c2cccnc2)n1,17.1 µM (active),–
CC(C)C[C@H](NC(=O)[C@H](CCc1ccccc1)NC(=O)CN1CCOCC1)C(=O)N[C@@H](Cc1ccccc1)C(=O)N[C@@H](CC(C)C)C(=O)[C@@]1(C)CO1,0.192 µM (active),–
COC(=O)C[C@](O)(CCCC(C)(C)O)C(=O)O[C@@H]1C(OC)=C[C@]23CCCN2CCc2cc4c(cc2[C@H]13)OCO4,0.482 µM (active),–
O=c1c(C2CC(c3ccc(-c4ccc(Br)cc4)cc3)Cc3ccccc32)c(O)sc2ccccc12 (centres undefined),6.07 µM (active),–
COc1ccc2cc3[n+](cc2c1OC)CCc1cc2c(cc1-3)OCO2,8.57 µM (active),–
CCCCCCCCCCCC[n+]1ccc2ccccc2c1,1.52 µM (active),–
O=C(Nc1ccc([N+](=O)[O-])cc1Cl)c1cc(Cl)ccc1O,0.607 µM (active),–
CC(C)OC(=O)OCOP(=O)(CO[C@H](C)Cn1cnc2c(N)ncnc21)OCOC(=O)OC(C)C,0.0192 µM (active),–
COc1cccc2c1C(=O)c1c(O)c3c(c(O)c1C2=O)C[C@@](O)(C(=O)CO)C[C@@H]3O[C@H]1C[C@H](N)[C@@H](O)[C@H](C)O1,2.41 µM (active),–
N#CC(c1ccc(Cl)cc1)c1c(Cl)cc(-n2ncc(=O)[nH]c2=O)cc1Cl (centres undefined),3.83 µM (active),–
CC(=O)N1CCN(c2ccc(OC[C@H]3CO[C@](Cn4ccnc4)(c4ccc(Cl)cc4Cl)O3)cc2)CC1,7.64 µM (active),–
C/C=C(/C)C(=O)O[C@H]1C(C)=CC23C(=O)C(C=C(CO)[C@@H](O)[C@]12O)[C@H]1[C@@H](C[C@H]3C)C1(C)C (some centres undefined),inactive,–
C[C@@H](c1nc(-c2ccc(C#N)cc2)cs1)[C@](O)(Cn1cncn1)c1cc(F)ccc1F,2.15 µM (active),–
CCn1cc(C(=O)O)c(=O)c2cc(F)c(N3CCNC(C)C3)c(F)c21 (centres undefined),inactive,–
COc1cc2c(cc1Cc1cccc(Cl)c1F)c(=O)c(C(=O)O)cn2[C@H](CO)C(C)C,0.192 µM (active),–
CC[C@@]1(O)C(=O)OCc2c1cc1n(c2=O)Cc2c-1nc1ccccc1c2/C=N/OC(C)(C)C,0.0108 µM (active),–

Structure (SMILES),Potency,"activity, negative = inhibition"
O=C(O)c1cc(O)c2c(c1)[C@H]([C@H]1c3cc(C(=O)O)cc(O)c3C(=O)c3c(O[C@@H]4O[C@H](CO)[C@@H](O)[C@H](O)[C@H]4O)cccc31)c1cccc(O[C@@H]3O[C@H](CO)[C@@H](O)[C@H](O)[C@H]3O)c1C2=O,7.44 µM (active),–
O=C1c2c(O)ccc(O)c2C(=O)c2c(NCCNCCO)ccc(NCCNCCO)c21,0.541 µM (active),–
O=C1CCc2ccc(OCCCCN3CCN(c4cccc(Cl)c4Cl)CC3)cc2N1,13.6 µM (active),–
CC(CN(C)C)CN1c2ccccc2CCc2ccccc21 (centres undefined),inactive,–
Cc1cn([C@H]2C[C@H](N=[N+]=[N-])[C@@H](CO)O2)c(=O)[nH]c1=O,0.304 µM (active),–
COc1cccc2c1C(=O)c1c(O)c3c(c(O)c1C2=O)C[C@@](O)(C(C)=O)C[C@@H]3O[C@H]1C[C@H](N)[C@H](O)[C@H](C)O1,1.92 µM (active),–
Cc1cc(-n2c(=O)[nH]c(=O)n(C)c2=O)ccc1Oc1ccc(S(=O)(=O)C(F)(F)F)cc1,9.61 µM (active),–
COc1cccc2c1C(=O)c1c(O)c3c(c(O)c1C2=O)C[C@@](O)(C(=O)CO)C[C@@H]3O[C@H]1C[C@H](N)[C@H](OC2CCCCO2)[C@H](C)O1 (some centres undefined),inactive,–
C=C(C)[C@H]1Cc2c(ccc3c2O[C@@H]2COc4cc(OC)c(OC)cc4[C@@H]2C3=O)O1,0.0108 µM (active),–
C[n+]1c2cc(N)ccc2cc2ccc(N)cc21 (tested in a mixture with another compound),1.71 µM (active),–
CCCCCCCCCCCCCC[n+]1ccc(C)cc1,1.71 µM (active),–
Cc1nnc2n1-c1sc(CCc3ccc(CC(C)C)cc3)cc1C(c1ccccc1Cl)=NC2C (centres undefined),24.1 µM (active),–
C[C@H]1[C@H](OC(=O)CCC(=O)O)O[C@@H]2O[C@@]3(C)CC[C@H]4[C@H](C)CC[C@@H]1[C@@]24OO3,0.681 µM (active),–
CCCCCCOC(=O)NC(=N)c1ccc(NCc2nc3cc(C(=O)N(CCC(=O)OCC)c4ccccn4)ccc3n2C)cc1,27.1 µM (active),–
COc1ccc2cc1Oc1ccc(cc1)C[C@H]1c3c(cc4c(c3Oc3cc5c(cc3OC)CCN(C)[C@@H]5C2)OCO4)CCN1C,21.5 µM (active),–
C[C@]12CC[C@H](O)C[C@H]1CCC1C2CC[C@]2(C)[C@@H](c3ccc(=O)oc3)C[C@H]3O[C@]132 (some centres undefined),4.82 µM (active),–
CN(C)[C@@H](CCOc1cccc2ccccc12)c1ccccc1,21.5 µM (active),–
CCCCc1oc2ccccc2c1C(=O)c1cc(I)c(OCCN(CC)CC)c(I)c1,24.1 µM (active),–
Oc1c(Cl)cc(Cl)c(Cl)c1Cc1c(O)c(Cl)cc(Cl)c1Cl,1.08 µM (active),–
C=C1c2c(Cl)ccc(O)c2C(O)=C2C(=O)[C@@]3(O)C(O)=C(C(N)=O)C(=O)[C@@H](N(C)C)[C@@H]3[C@@H](O)[C@H]12,19.2 µM (active),–
CCCN1C[C@H](C)[C@@H](O)[C@](C)(O)[C@@H](CC)OC(=O)[C@H](C)[C@@H](O[C@H]2C[C@@](C)(OC)[C@@H](O)[C@H](C)O2)C(C)[C@@H](O[C@@H]2O[C@H](C)C[C@H](N(C)C)[C@H]2O)[C@](C)(O)C[C@H]1C (some centres undefined),inactive,–
CO[C@@]12[C@H](COC(N)=O)C3=C(C(=O)C(C)=C(N)C3=O)N1C[C@@H]1N[C@@H]12,0.857 µM (active),–
CCCCCCCCCCCCOCCOCCOCCOCCOCCOCCOCCOCCOCCO,5.41 µM (active),–

Structure (SMILES),Potency,"activity, negative = inhibition"
COc1ccc(Cc2nccc3cc(OC)c(OC)cc23)cc1OC,3.04 µM (active),–
COc1cccc2c1C(=O)c1c(O)c3c(c(O)c1C2=O)C[C@@](O)(C(=O)CO)CC3OC1CC(N2CCOC(OC)C2)C(O)C(C)O1 (some centres undefined),0.152 µM (active),–
CC[C@@]1(O)C(=O)OCc2c1cc1n(c2=O)Cc2cc3c(CN(C)C)c(O)ccc3nc2-1,0.0857 µM (active),–
N=C(N)c1ccc(OCCCCCOc2ccc(C(=N)N)cc2)cc1,10.8 µM (active),–
CC[C@@H]([C@H](C)O)n1ncn(-c2ccc(N3CCN(c4ccc(OC[C@@H]5CO[C@@](Cn6cncn6)(c6ccc(F)cc6F)C5)cc4)CC3)cc2)c1=O,6.81 µM (active),–
Cc1c(N)nc(C(CC(N)=O)NCC(N)C(N)=O)nc1C(=O)NC(C(=O)NC(C)C(O)C(C)C(=O)NC(C(=O)NCCc1nc(-c2nc(C(=O)NCCCN[C@@H](C)c3ccccc3)cs2)cs1)C(C)O)C(O[C@@H]1O[C@@H](CO)[C@@H](O)[C@H](O)[C@@H]1O[C@H]1O[C@H](CO)[C@@H](O)[C@H](OC(N)=O)[C@@H]1O)c1cnc[nH]1 (some centres undefined),0.764 µM (active),–
COc1c(OCCCN2CCOCC2)ccc2c3n(c(=NC(=O)c4cnc(N)nc4)nc12)CCN3,–,-8.49% [at 11.2 µM]
Cc1nn(C)c2c1C(c1ccccc1F)=NCC(=O)N2C,6.07 µM (active),–
CC(=O)OCC1=C(C(=O)O)N2C(=O)[C@@H](NC(=O)Cc3cccs3)[C@H]2SC1,inactive,–
C[C@@H]1CCO[C@H]2Cn3cc(C(=O)NCc4ccc(F)cc4F)c(=O)c(O)c3C(=O)N12,0.0015 µM (active),–
CC(C)(C)C(=O)OCOP(=O)(COCCn1cnc2c(N)ncnc21)OCOC(=O)C(C)(C)C,0.0429 µM (active),–
O=c1[nH]c(=O)n([C@H]2C[C@H](O)[C@@H](CO)O2)cc1C(F)(F)F,2.41 µM (active),–
CC(=O)[C@]1(O)Cc2c(O)c3c(c(O)c2[C@@H](O[C@H]2C[C@H](N)[C@H](O)[C@H](C)O2)C1)C(=O)c1ccccc1C3=O,2.15 µM (active),–
COC(=O)C1=C(C)NC(C)=C(C(=O)OCC(C)C)C1c1ccccc1[N+](=O)[O-] (centres undefined),17.1 µM (active),–
CC(C)OC(=O)[C@H](C)N[P@](=O)(CO[C@H](C)Cn1cnc2c(N)ncnc21)Oc1ccccc1,0.0271 µM (active),–
CCN(CC)CCNC(=O)c1c(C)[nH]c(/C=C2\C(=O)Nc3ccc(F)cc32)c1C,7.64 µM (active),–
C=CC1(C)CC(=O)C2(O)C(C)(O1)C(OC(C)=O)C(OC(=O)CCN(C)C)C1C(C)(C)CCC(O)C12C (centres undefined),inactive,–
Cc1oncc1C(=O)Nc1ccc(C(F)(F)F)cc1,inactive,–
CC(C)(C)c1ccc(C(=O)CCCN2CCC(OC(c3ccccc3)c3ccccc3)CC2)cc1,8.57 µM (active),–
NCCNc1ccc(NCCN)c2c1C(=O)c1ccncc1C2=O,21.5 µM (active),–
CN1CCCCC1CCN1c2ccccc2Sc2ccc(S(C)=O)cc21 (centres undefined),27.1 µM (active),–
Nc1nc(Cl)nc2c1ncn2C1CC(O)C(CO)O1 (centres undefined),9.61 µM (active),–
COc1cc([C@@H]2c3cc4c(cc3C(O[C@@H]3O[C@@H]5CO[C@@H](c6cccs6)OC5[C@H](O)[C@H]3O)C3COC(=O)[C@@H]32)OCO4)cc(OC)c1O (some centres undefined),0.192 µM (active),–
